The record followed here is PubChem BioAssay (NCI).

Molecules are shown by their SMILES. This is part of a sample that, as a whole, favours compounds with a hit. Of some 83,000 tested, about 20% had one in any assay.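 Results are percent growth after 48 hours of single-concentration exposure. 100 means growth as in untreated cells, lower positive values show inhibition; negative values down to -100 show cell death.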 Calls of active or inactive are those of the source. The calls were made as follows: active = growth percent below 10; inactive = the rest.

For the experiment, the system named is SK-MEL-2 melanoma. The experiment is described as follows: NCI-60 one-dose screen, 48 h (100 = growth as untreated, 0 = no growth, -100 = all killed). The following applies: 10 µM unless noted.
For `O=C1OC(Cc2ccccc2)C1c1ccccc1` (stereo not drawn), the growth is 102% (inactive).
For `O=C1Nc2cc(-c3ccc(NC(=O)c4ccccc4)cc3)ccc2/C1=C/c1ccc[nH]1`, the growth is 102% (inactive).
Regarding `O=C(N/N=C/c1cc2ccccc2n2nnnc12)Nc1ccccc1`, the growth is 105% (inactive).
Then `O=C1c2ccc3c4c(ccc(c24)C(=O)N1CCCNCc1ccccc1)C(=O)N(CCCNCc1ccccc1)C3=O`, with -82.9% (active); and `C=C1C(=O)O[C@H]2[C@H]1CC/C(COC(=O)NCCc1c[nH]c3ccc(OC)cc13)=C\CC[C@@]1(C)O[C@@H]21`, with 62.1% (inactive).
Then `CCOc1ccc(Nc2nc(-c3ccc4c(c3)NC(=O)CO4)cs2)cc1`, with 81.3% (inactive); and `COc1ccc(C(=O)c2cc(C)c(OC)c(C)c2)c(OC)c1OC(=O)C(Cl)Cl`, with 24.4% (inactive).
To `CN(C)c1ccc(Nc2c3ccccc3nc3cc(NC(=O)CCN4CCCC4)ccc23)cc1` belongs 24% (inactive); to `Cc1nc(N)nc(N[C@@H](C)c2nc3cccc(NCc4ccc(C(=O)NO)cc4)c3c(=O)n2-c2ccccc2)n1`, 74.7% (inactive); to `COc1ccc(C/C(=C(\C)c2ccc(OCCN3CCCC3)cc2)c2ccc(OCCN3CCCC3)cc2)cc1`, 102% (inactive).
Regarding `NC(=NCCCOc1ccc(F)cc1)Nc1ccc(Cl)cc1`, the growth is 84.6% (inactive).
Regarding `CCCOC(=O)N[C@H]1CCc2c(Cl)c(OC)c(OC)c(OC)c2-c2ccc(SC)c(=O)cc21`, the growth is 48.2% (inactive).
In the case of `N#Cc1c(NC(=O)NCc2ccccc2)sc2c1CCCC2`, the growth was 45.6% (inactive).
On to `NCCCCCCNc1cc(-c2cccc(OC(F)(F)F)c2)nc2ccc(N3CCCC3)cc12`, for which the growth was -63.6% (active).
On to `C[C@H]1[C@H](C)CC[C@]2(C(=O)NCC#CCN3CCN(C)CC3)CC[C@]3(C)C(=CC[C@@H]4[C@@]5(C)Cc6c([nH]c7ccccc67)C(C)(C)[C@@H]5CC[C@]43C)[C@H]12`, for which the growth is 105% (inactive).
For the molecule `N#Cc1c(NCc2ccccc2I)sc2c1CCCCC2`, the growth is 105% (inactive).
To `CN1C(=O)NC(c2ccc3c(c2)OCO3)C=C1c1ccccc1` (stereo not drawn) belongs 100% (inactive); to `COc1cc(/C=C\C(=O)O)ccc1OCc1ccccc1`, 93.5% (inactive).
Take `CCN(CC)c1ccc(/C=N/NC(=O)CSc2nc3ccccc3c(=O)n2Cc2ccc(S(N)(=O)=O)cc2)c(O)c1`: the growth was 10.5% (inactive).
To `Cc1ccc(S(=O)(=O)NNC(=O)/C(=C\c2ccc(Cl)cc2)c2nc3ccccc3s2)cc1` belongs 99.4% (inactive); to `CCOC(=O)[C@@H]1CCCN(S(=O)(=O)c2ccc(S(=O)(=O)N(CC)CC)c(F)c2)C1`, 62.6% (inactive); to `Cc1ccc(CNc2c3ccccc3nc3cc(NC(=O)CCN4CCCC4)ccc23)cc1`, 40.2% (inactive).
Consider `COc1ccc(CC(C)=C(c2ccc(OCCN3CCCCCC3)cc2)c2ccc(OCCN3CCCCCC3)cc2)cc1`, for which the growth was -82.2% (active).
To `CCCCNC(=O)Oc1ccc(/C(=C(\C)c2ccccc2)c2ccc(OCCN3CCCCC3)cc2)cc1` belongs 72.7% (inactive); to `Cn1c2ccccc2c2c3c(c4c5ccccc5n(C)c4c21)C(=O)OC3`, 107% (inactive); to `CNC(=O)c1cc(Cn2nc(C)c(NC(=O)Nc3ccc(Cl)c(C(F)(F)F)c3)c2C)ccn1`, 82.3% (inactive).
To `O=C(Nc1ccc(NC(=O)c2cc(=O)[nH]c3ccccc23)cc1)Nc1cccc(Cl)c1` belongs 101% (inactive); to `COc1ccc(C(=O)CSc2nc(-c3cc(OC)ccc3OC)cc(-c3ccc(Cl)cc3)c2C#N)cc1`, 70.8% (inactive); to `Cc1cc(C)c(S(=O)(=O)Oc2ccccc2[N+](=O)[O-])c(C)c1`, 7.67% (active).
Regarding `O=C(CCN1CCCC1)Nc1ccc2c(NCc3ccccc3)c3ccccc3nc2c1`, the growth is -1.81% (active).
Regarding `CCN(CC)c1ccc(/C=N/NC(=O)CSc2nc3ccccc3c(=O)n2CCc2ccc(S(N)(=O)=O)cc2)c(O)c1`, the growth was 38.5% (inactive).
In the case of `O=C(CSc1nc2sc3c(c2c(=O)n1-c1ccc(Cl)cc1)CCCC3)Nc1nc(-c2cccc(Br)c2)cs1`, the growth was 97% (inactive).
Then `COc1ccc(C(C)=O)c(OC)c1`, with 94.6% (inactive); and `COc1cccc(-c2nc3occn3c2-c2ccnc(NCCCNS(=O)(=O)c3ccc(C(F)(F)F)cc3)n2)c1`, with 92.3% (inactive); and `C=C1C(=O)O[C@H]2[C@H]1CC/C(C(=O)NCCCCCNC(=O)/C1=C/CC[C@@]3(C)O[C@H]3[C@H]3OC(=O)C(=C)[C@@H]3CC1)=C\CC[C@@]1(C)O[C@@H]21`, with 107% (inactive).
Take `C=C1C(=O)O[C@H]2[C@H]1CC/C(COC(=O)NCc1c[nH]c3ccc(F)cc13)=C\CC[C@@]1(C)O[C@@H]21`: the growth is 28.6% (inactive).
Turning to `Cc1cc2nc3c4cccc(O)c4n(CCN(C)C)c3nc2cc1C`, the growth was 54.2% (inactive).
Then `O=C(Cc1ccccc1)NNc1nc(Cl)nc(N2CCN(C(c3ccccc3)c3ccccc3)CC2)n1`, with 99.8% (inactive).
